The values below come from the supplement of paper PMC11417369.

± gives the standard deviation of the averaged measurements. Over roughly 25,000 sequences, “ln(normalized median fluorescence intensity)” has its median near 8.9; the highest 2% begin near 10. The sample as a whole holds a higher share of the highest values than the screen did.

The assay has as its system PfAP2-LT AP2 domain (GST-tagged). In words: gcPBM binding intensity (ln(normalized median fluorescence intensity)); higher = stronger DNA binding. The method, boiled down:
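Alexa488 anti-GST antibody, scanned at 488 nm, detected GST-tagged P. falciparum DNA-binding domains that had been expressed in E. coli and incubated for 1 h on an Agilent 4 × 180k array. The array carried primer-extended double-stranded 36-bp intergenic genomic probes and negative controls. Binding intensity is the highest Masliner-normalised natural-log median intensity across replicate spots of either orientation of each probe.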
For the sequence “ATAATTTTATATAAATGTACATACATTTTTATTATA [XGTACX_site7368]”, the “gcPBM binding intensity (ln)” value was determined as 8.61 ± 0.4.

On to “TTTTGGTATACGTAATTATATAATATGTTAATCAAT [CACACA_negctrl_site645]”, for which the “gcPBM binding intensity (ln)” value was 8.61 ± 0.36.

For the sequence “TAAACAGACATATAAACACACATATAAACCGACATA [CACACA_site2478]”, the “gcPBM binding intensity (ln)” value is 9.4 ± 0.48.

Consider “AAAAAAAAAAAAAACACACACATATAAATATAAATA [CACACA_site6972]”, for which the “gcPBM binding intensity (ln)” value was 9.37 ± 0.45.

For “ATCAACAAAACATACACACACATATATATATATATA [CACACA_site2989]”, the “gcPBM binding intensity (ln)” value turned out to be 10.32 ± 0.057.

Consider “AATATAAAAAAAAAAAAAAAAAAAAAAAAAAAGACA [CACACA_negctrl_site983]”, for which the “gcPBM binding intensity (ln)” value worked out at 8.66 ± 0.5.

Consider “TATAAAAAGCATAACACACACATGTCAATATATATA [CACACA_site1111]”, for which the “gcPBM binding intensity (ln)” value came to 9.31 ± 0.35.

“ATACAAAAGGGGAATACACACACATATATATATATA [CACACA_site8694]”: the “gcPBM binding intensity (ln)” value was found to be 10.12 ± 0.021.

With “AAAAAATGCGACATGTGTACACATATATATATATAT [XGTACX_site1679]”, the “gcPBM binding intensity (ln)” value was 9.81 ± 0.3.

As for “TACATATATATATACACACATACATATATATACGCA [CACACA_site792]”, the “gcPBM binding intensity (ln)” value came to 9.11 ± 0.28.

As for “CTTTTTTGTTAAAGTGTGCGCAATAGTTATAGACTT [GTGCAC_site9670]”, the “gcPBM binding intensity (ln)” value was determined as 8.87 ± 0.38.

Regarding “GATAAATCATATATAACACACATATGAATATTACAA [CACACA_site1321]”, the “gcPBM binding intensity (ln)” value turned out to be 8.98 ± 0.35.

For “ATAATATATATGAAATGTACATAAATTTAATGCGAC [XGTACX_site5394]”, the “gcPBM binding intensity (ln)” value was found to be 9.18 ± 0.45.

For “ATATATATATATTCCACACACACACCCAAAAAAAAA [CACACA_site3649]”, the “gcPBM binding intensity (ln)” value was 9.745 ± 0.05.

In the case of “TGATTTGTGCCGATTTGTACACATTTATATATATAT [XGTACX_site2154]”, the “gcPBM binding intensity (ln)” value turned out to be 9.13 ± 0.35.

“AAAAAAAAAAAAAACACACACATATCTATAATATAT [CACACA_site7481]”: the “gcPBM binding intensity (ln)” value stood at 9.35 ± 0.44.

“GGAACAAATAATATCACACATATATATATATATATA [CACACA_site5670]”: the “gcPBM binding intensity (ln)” value stood at 10.2 ± 0.41.

For “CAAACCCACCAACACACACACACAAAAATGATTAAA [CACACA_site2432]”, the “gcPBM binding intensity (ln)” value was 9.88 ± 0.3.

With “TATACAGACAGACACACACACATATATATATATATA [CACACA_site1734]”, the “gcPBM binding intensity (ln)” value was 10.3 ± 0.13.

Take “CATATACATACACATACACACATACAGACATACACA [CACACA_site6919]”: the “gcPBM binding intensity (ln)” value was found to be 9.63 ± 0.2.

Take “TTTTTTATGATTAACACACACACAAAAAAAAAAAAA [CACACA_site4130]”: the “gcPBM binding intensity (ln)” value worked out at 9.03 ± 0.32.

“AGAAAAAAATAATGTACACACACATATATGTTTATA [CACACA_site7946]”: the “gcPBM binding intensity (ln)” value amounted to 9.14 ± 0.36.

Consider “ATATATATATATATATGTACATATATATATAATTTT [XGTACX_site4146]”, for which the “gcPBM binding intensity (ln)” value amounted to 9.34 ± 0.54.

On to “ATAATTATATTTAGTGGTACTACTTTTGATAATTAG [XGTACX_site6562]”, for which the “gcPBM binding intensity (ln)” value was 8.63 ± 0.42.

In the case of “AACAATATATTGATATTATTTTAAGTGATTATATAT [XGTACX_negctrl_site205]”, the “gcPBM binding intensity (ln)” value is 8.57 ± 0.33.

For the sequence “CAAAATAATATATATACACACACACCGATATATATA [CACACA_site8082]”, the “gcPBM binding intensity (ln)” value amounted to 9.81 ± 0.18.

Turning to “ATATATAATATTTTTATTTTTATTTTTTTTTTATGA [TGCATGCA_negctrl_site577]”, the “gcPBM binding intensity (ln)” value was determined as 8.34 ± 0.49.

“CGTACATAATTTTAATCACACACAAACAAACACATA [CACACA_site7947]”: the “gcPBM binding intensity (ln)” value amounted to 9.42 ± 0.34.

On to “ATAATTAACAAATACACACACACACCCAGACAAAAA [CACACA_site4445]”, for which the “gcPBM binding intensity (ln)” value is 10.2.

Turning to “AAAAAAAACAGACACACACACATACAAAATATATAT [CACACA_site1449]”, the “gcPBM binding intensity (ln)” value was found to be 9.79 ± 0.3.

With “ATATATATATAATTATATAAAATATATCATATGTTA [XGTACX_negctrl_site47]”, the “gcPBM binding intensity (ln)” value is 8.53 ± 0.42.

As to “AAAAAAAAAAGACACACACACATATAAATATAAATA [CACACA_site6899]”, the “gcPBM binding intensity (ln)” value turned out to be 9.81 ± 0.26.

Turning to “AAAAAAAAAAAACACACACACAAATACAAATACATA [CACACA_site415]”, the “gcPBM binding intensity (ln)” value came out at 9.99 ± 0.38.

Turning to “TAATAAATGACAAATTAACACACATATATTATATAT [CACACA_site9294]”, the “gcPBM binding intensity (ln)” value worked out at 8.98 ± 0.36.

As to “AAAAAAAAAAAACATACACACAAATAAATACATACA [CACACA_site6073]”, the “gcPBM binding intensity (ln)” value amounted to 9.23 ± 0.36.

Consider “CAGATAAATAAACACACACACACATATATATATATA [CACACA_site9311]”, for which the “gcPBM binding intensity (ln)” value was found to be 10.16 ± 0.078.

On to “AAATAATTCAAAAAAACACACAAATTACAAAATAAA [CACACA_site269]”, for which the “gcPBM binding intensity (ln)” value was 8.92 ± 0.55.

On to “AAAAAATAATAATAAAATGAATAGATATGTATTTAT [TGCATGCA_negctrl_site210]”, for which the “gcPBM binding intensity (ln)” value worked out at 8.63 ± 0.52.

Consider “TTTAAATACAGACATACACACATACACCCACATATA [CACACA_site8078]”, for which the “gcPBM binding intensity (ln)” value was 9.61 ± 0.15.

On to “TTGTTTCAAAATTAAACACACACAAAAAAAAAAAAA [CACACA_site8856]”, for which the “gcPBM binding intensity (ln)” value stood at 8.86 ± 0.52.

Consider “ATATTTTGTATAATCACACACACTATTCTTAAATAG [CACACA_site7270]”, for which the “gcPBM binding intensity (ln)” value is 9.23 ± 0.37.

As for “CACACCCACCAACACACACACAAAAAAAAAAAGAAA [CACACA_site500]”, the “gcPBM binding intensity (ln)” value was 9.56 ± 0.47.

Regarding “AAAATTTATAAAAGCACACAAAATAAAAAAAAATGA [CACACA_site1491]”, the “gcPBM binding intensity (ln)” value worked out at 8.88 ± 0.46.

Regarding “AACAGACATAGAAACACACATACATACATACATACA [CACACA_site2479]”, the “gcPBM binding intensity (ln)” value worked out at 9.53 ± 0.65.

Consider GGAATATTAATAAGAGTGCATTTTGTATTCAATATG, for which the “gcPBM binding intensity (ln)” value worked out at 8.66 ± 0.41.

Take “TATATTATTTATATTTGTACACAGCGATATGAAATA [XGTACX_site987]”: the “gcPBM binding intensity (ln)” value is 8.56 ± 0.46.

With “TATAAATATACAAAGGTGCATAAAAAGTTATGTTTT [GTGCAC_site9832]”, the “gcPBM binding intensity (ln)” value came to 8.72 ± 0.44.

Turning to “AAATGGGCTTATTTATGTACTTAAATATATCTACCC [XGTACX_site3823]”, the “gcPBM binding intensity (ln)” value is 8.85 ± 0.61.

With “AAAAAAAAAAAAAACACACACACACCCAAATACATA [CACACA_site708]”, the “gcPBM binding intensity (ln)” value was 9.99 ± 0.24.

With “GTATAATTTTCGTATTCACACAAGAATATACTACAT [CACACA_site4877]”, the “gcPBM binding intensity (ln)” value amounted to 8.91 ± 0.45.

In the case of “AAATAGGGAATTTATGCACACAGTTAAGGGGGAAAA [CACACA_site2071]”, the “gcPBM binding intensity (ln)” value was 9.28 ± 0.26.

In the case of “ATGTAATATTTACAACGTACAAATTATAAACATATT [XGTACX_site603]”, the “gcPBM binding intensity (ln)” value is 8.88 ± 0.35.

With “AAAACAAACAGACACACACACATATTTATATTTATA [CACACA_site7681]”, the “gcPBM binding intensity (ln)” value turned out to be 9.79 ± 0.4.

Take “TATATGTAAATGGACACACACATATATATATATATA [CACACA_site3659]”: the “gcPBM binding intensity (ln)” value was found to be 10 ± 0.13.

As to “GTAGAGAAAAAAATGTGGACACAAAAAATAAAAAGG [XGTACX_site4058]”, the “gcPBM binding intensity (ln)” value was 8.96 ± 0.45.

On to “AAAGGATATAGACACACACACACATATATATATATA [CACACA_site2200]”, for which the “gcPBM binding intensity (ln)” value came to 10.3 ± 0.32.

Turning to “TATATATAAAAACACACACACACACCCTATAATTAT [CACACA_site4063]”, the “gcPBM binding intensity (ln)” value was 10.18 ± 0.042.

“AAAAAAAAAATATACACACACACATACACATAAATA [CACACA_site3808]”: the “gcPBM binding intensity (ln)” value is 9.92 ± 0.21.

On to “AAAAAAAACAGACACACACACATAAATATAAATAAA [CACACA_site6214]”, for which the “gcPBM binding intensity (ln)” value turned out to be 9.74 ± 0.31.
